# The list is not random: actives were taken first. Their share in the collection is about 2.2%.
# aSyn 5UTR inh: MLPCN primary screen, SNCA 5' untranslated region; alpha-synuclein 5'UTR reporter, inhibitor activity; inhibition, % (tested at 7.5 µM); 0.82% of 300,000 active; in the data active = inhibition above about 60%;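 note: H4 neuroglioblastoma cells stably carrying SNCA 5'UTR luciferase fusion; 0% = DMSO wells and 100% = positive control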
# Ba/F3 V617F tox: lowers viability of Ba/F3 cells expressing EpoR and JAK2V617F; ATP luminescence; AID 1446; 1.1% of 220,000 active; inhibition, % at 5.6 µM;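 active = inhibition above the campaign mean plus 3 SD over all tested compounds, cut at about 24% in these data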;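 note: cytokine-independent growth of Ba/F3 cells driven by EpoR plus mutant JAK2; 0% = DMSO-treated cells and 100% = JAK inhibitor I control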
# BaF3 parental: parental Ba/F3 viability inhibition as JAK2V617F counter-screen; 1.1% of 220,000 active; CellTiter-Glo ATP luminescence; inhibition, % at 5.6 µM;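 active = inhibition above a per-campaign cutoff, the mean inhibition of all tested compounds plus 3 SD, cut at about 27% in these data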;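 note: 0% = DMSO wells and 100% = JAK Inhibitor I control wells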
# IEC-6 tox: kills IEC-6 intestinal cells in KLF5 counter-screen. inhibition, % at 5 µM. 0.78% of 290,000 active. IEC-6 cytotoxicity, luminescence viability. AID 1825; in the data active = inhibition above about 22%;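 note: 0% = plate median of test compound wells and 100% = cytotoxic reference compound wells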
# KLF5 inh: inhibitors of KLF5 expression | DLD-1 KLF5 promoter-luciferase reporter, luminescence | inhibition, % at 5 µM | 0.23% of 290,000 active | AID 1700;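 active = inhibition above a per-plate limit of that plate's mean compound inhibition plus 3 SD, cut at about 60% in these data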;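 note: 0% = DMSO wells and 100% = LY294002 at 200 µM; higher means less KLF5 promoter-driven luciferase light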
# APP transl inh: APP translation inhibition; SH-SY5Y APP 5'UTR-luciferase reporter, luminescence; inhibition, % at 2 µM; 0.82% of 190,000 active;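 active = inhibition above a set limit, derived from the sample mean plus 3 SD, cut at about 45% in these data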
# The depositor's hits bear a star; · = no result given.
SMILES,aSyn 5UTR inh,Ba/F3 V617F tox,BaF3 parental,IEC-6 tox,KLF5 inh,APP transl inh
O=C1CC(c2cccc(Br)c2)c2cc3c(cc2N1)CCC3 (centres undefined),33.5,46.5*,61.7*,14.3,24.9,53.7*
O=C(NCCN1CCCC1)C1CCC(=O)N(CCCN2CCOCC2)C1 (centres undefined),14.1,·,·,1.6,-26.6,·
CC1CCN(S(=O)(=O)c2cn(CC(=O)N3CCN(c4cccc(C(F)(F)F)c4)CC3)cn2)CC1,38.5,·,·,2.1,-18.2,·
O=C(COC(=O)C1CCN(S(=O)(=O)c2cccc3cccnc23)CC1)c1ccccc1,21.7,28.6*,63.5*,-3.0,-18.1,3.4
Cc1ccc(S(=O)(=O)N2CCCC2)s1,6.0,·,·,-1.3,-11.8,·
CCn1c2ccc(F)cc2c2nnc(SCCN3CCCCC3)nc21,5.1,·,·,6.3,-4.3,·
Cc1cccc(C)c1Nc1nc2ccccc2o1,8.0,-3.5,0.1,-3.9,18.4,0.4
c1csc(CNc2ncnc3sccc23)c1,-58.7,33.6*,36.3*,7.7,-24.1,3.0
O=C(c1ccc2oc(CCc3ccccc3)nc2c1)N1CCC(O)CC1,-72.9,·,·,1.6,-119.0,·
Cc1ccc(NC(=S)/N=C(\N)Nc2nc(C)c3cc(C)ccc3n2)c(C)c1,27.3,42.2*,51.2*,3.0,3.7,-6.9
COc1ccc(C(=O)NC(=S)NNC(=O)c2ccc3ccccc3n2)cc1,73.1*,5.6,0.9,3.9,-19.8,·
Cc1cccc(Cc2cnc(NC(=O)C3=NCCN3)s2)c1,-2.7,-0.1,8.0,-0.7,-2.2,18.6
Cc1ccc(/C=N/NC(=O)c2csc3c2CCCC3)cc1,-24.4,0.4,-0.1,1.1,-75.3,89.7*
Nc1cc(=O)[nH]n1C1CCCCC1,12.6,-6.3,-1.4,-4.8,-16.8,0.7
CC(C(=O)c1ccc(-c2ccccc2)cc1)[n+]1cccc(C(N)=O)c1 (centres undefined),8.5,·,·,-1.8,0.6,·
CN1/C(=C\C(=O)CN2C(=O)NC3(CCCCCC3)C2=O)C(C)(C)c2ccccc21,13.4,41.3*,46.4*,1.9,-28.3,15.9
Cc1cccc(OCC(O)CN2CCNCC2)c1 (centres undefined),-7.5,·,·,-5.9,-42.4,·
CC1(c2ccccc2)NC(=O)N(CC(=O)Nc2ccccc2C(=O)N2CCCCC2)C1=O (centres undefined),3.7,·,·,·,·,·
COc1ccccc1C(=O)O/N=C(\N)c1ccccn1,31.5,3.3,10.5,7.9,-90.2,·
Cc1csc(CN(C)C(=O)C2CCC(=O)N(CCN(C)C)C2)n1 (centres undefined),9.1,·,·,2.2,-15.1,·
CCN(CC)C(=S)Nc1ccc2nc3n(c(=O)c2c1)CCCCC3,·,4.6,7.8,3.9,-38.7,1.6
CC(C)c1ccc(-c2nc3ccccc3s2)cc1,98.5*,-1.3,3.0,9.4,36.9,·
Cc1cccc2cc3c(N)c(C(=O)N4CCOCC4)sc3nc12,6.4,59.0*,59.1*,2.2,-11.1,84.6*
Cc1cc(C(C)(C)C)ccc1OCC(=O)N/N=C\c1c(C)n(C)n(-c2ccccc2)c1=O,-2.3,·,·,-1.9,12.3,·
O=C(N/N=C/c1cccnc1)c1ccc(NC(=O)C(c2ccccc2)c2ccccc2)cc1,111.3*,1.7,1.6,-4.7,-23.4,70.2*
SMILES,aSyn 5UTR inh,Ba/F3 V617F tox,BaF3 parental,IEC-6 tox,KLF5 inh,APP transl inh
COc1cc2c(cc1OC)CC(C(=O)NCc1ccccc1)NC2 (centres undefined),-0.8,·,·,-0.6,14.5,·
O=C1CSC(c2ccc([N+](=O)[O-])cc2)N1c1ccc(O)cc1 (centres undefined),17.9,·,·,-2.6,12.8,·
O=C(CCCN1C(=O)/C(=C/c2ccc3c(c2)OCO3)SC1=S)Nc1ccc(C(=O)O)cc1,101.6*,·,·,3.1,10.4,·
CC(=O)N1CCCN(Cc2cn(-c3ccc(C)cc3)nc2-c2cccc(C)c2)CC1,-1.1,-0.4,40.6*,1.8,-21.9,-6.2
COc1ccccc1P(=O)(Cc1ccccc1)c1ccccc1 (centres undefined),0.8,·,·,1.5,-29.4,·
Oc1c(N=NC(=S)Nc2ccccc2F)c2ccccc2n1Cc1ccccc1Cl,86.8*,3.0,5.3,-0.6,-10.8,16.8
Cc1ccc(S(=O)(=O)NCc2ccc(C(=O)NCCc3ccc(S(N)(=O)=O)cc3)cc2)cc1,18.3,·,·,-1.1,-31.1,·
Nc1ccc(O)cc1C(=O)OCC(=O)c1ccc(C2CCCCC2)cc1,-36.6,71.3*,29.5*,2.4,-9.1,48.9*
Nc1nc(Cl)cc(N2CCC(c3cc(-c4ccc(Cl)cc4)n[nH]3)CC2)n1,42.7,47.5*,44.8*,20.1,13.7,27.7
O=S1(=O)C=C(Sc2nc3ccccc3s2)c2ccccc21,-13.7,101.5*,104.8*,72.5*,18.6,96.4*
COc1ccc(OC)c2sc(N(CCCN(C)C)C(=O)c3ccc(S(=O)(=O)N4CCc5ccccc5C4)cc3)nc12,100.3*,·,·,·,·,·
CCCS(=O)(=O)Nc1ccc2cn[nH]c2c1,5.0,1.4,4.4,-1.4,-0.4,9.5
COc1ccc(S(=O)(=O)N2c3ccc(F)cc3CCC2C)cc1 (centres undefined),112.2*,·,·,·,·,·
CCC(C)(C)NC(=O)C(c1ccccn1)N(C(=O)c1csnn1)c1ccc(C)cc1 (centres undefined),-24.3,-0.4,3.9,-2.7,11.0,-19.8
Cc1cc(/C=c2\sc3nc4ccccc4n3c2=O)c(C)n1-c1ccc(C(=O)O)cc1,-61.8,3.5,-0.2,-8.5,-10.3,-19.0
COc1ccccc1N1CCN(C(=O)c2ccc(S(=O)(=O)N3CCCCCC3)cc2)CC1,10.4,2.4,93.7*,-1.0,12.1,-26.5
NS(=O)(=O)c1ccc(CNC(=O)Cc2c(F)cccc2Cl)cc1,-28.0,2.3,59.6*,-4.6,-29.9,6.9
O=C(NCc1nc(-c2ccc(Cl)cc2)no1)c1ccc2c(c1)OCO2,0.3,·,·,2.8,-6.2,·
Clc1ccccc1Cn1nnc2ccccc21,2.3,·,·,-2.3,-37.0,·
O=C(O)c1cccc(COc2ccc(CO)cc2Cl)c1,105.4*,·,·,·,·,·
CCCCC[n+]1cccc2c3ccccc3ccc21,26.4,100.0*,77.3*,14.3,48.6,16.2
CCCn1c(-c2ccc(OC)cc2)nc2ccccc21,-4.5,40.4*,52.1*,2.7,-2.7,-15.6
COc1ccc(OC)c(-c2cc(C(=O)N/N=C(\C)c3cccnc3)c3ccccc3n2)c1,11.5,·,·,7.5,0.4,·
COc1ccccc1C(CNC(=O)c1cc(C)nc2ccccc12)N(C)C (centres undefined),5.2,·,·,1.7,4.6,·
CCc1cccc(NC(=O)C2CCCN2S(=O)(=O)c2ccc3c(c2)CC(C)N3C(C)=O)c1 (centres undefined),30.8,·,·,-2.8,0.5,·
Nc1ccn([C@@H]2CS[C@H](CO)O2)c(=O)n1,31.3,-1.9,-5.5,-2.4,-31.8,·
FC(F)Oc1ccc(-c2csc(Cc3nnc4n3CCCCC4)n2)cc1,21.2,5.5,3.2,5.5,11.4,-0.5
CC(=O)C1=NN(c2ccccc2)C(c2ccc3c(c2)OCO3)N1c1ccccc1 (centres undefined),-11.1,20.8,45.5*,-0.6,-43.2,-25.8
O=C(NCC1CCCO1)c1ccc([N+](=O)[O-])s1 (centres undefined),-55.4,·,·,-0.6,-15.1,·

# Screening results as filed in PubChem BioAssay.
